Data on seven molecules can be found in ChEMBL document CHEMBL1961873, “Compounds: GSK PKIS; Assays: Nanosyn kinase panel” (2012).

Experiment [1] relates to Proto-oncogene tyrosine-protein kinase receptor Ret (Homo sapiens), P07949 [Y791F]. The following applies: at 1 µM.
For experiment [2], the target named is Macrophage-stimulating protein receptor (Homo sapiens) (UniProt Q04912). Particulars: at 0.1 µM.
Experiment [3] shares this target. Particulars: at 1 µM.
For experiment [4], the target named is Proto-oncogene tyrosine-protein kinase ROS (Homo sapiens) (UniProt P08922). Particulars: at 0.1 µM.
For experiment [5] the target is unchanged. The following applies: at 1 µM.
The target of experiment [6] is Proto-oncogene tyrosine-protein kinase Src (Homo sapiens) (UniProt P12931). Particulars: at 0.1 µM.
For experiment [7] the target is unchanged. The following applies: at 1 µM.
In experiment [8] the target is Tyrosine-protein kinase Srms (Homo sapiens) (UniProt Q9H3Y6). Particulars: at 0.1 µM.
Experiment [9] shares this target. The following applies: at 1 µM.
Experiment [10] has as its target Tyrosine-protein kinase SYK (Homo sapiens) (UniProt P43405). The following applies: at 0.1 µM.
For experiment [11] the target is unchanged. Particulars: at 1 µM.
For experiment [12], the target named is T1, Tyrosine-protein kinase Tec (Homo sapiens) (UniProt P42680).
T1 sequence (whole entry): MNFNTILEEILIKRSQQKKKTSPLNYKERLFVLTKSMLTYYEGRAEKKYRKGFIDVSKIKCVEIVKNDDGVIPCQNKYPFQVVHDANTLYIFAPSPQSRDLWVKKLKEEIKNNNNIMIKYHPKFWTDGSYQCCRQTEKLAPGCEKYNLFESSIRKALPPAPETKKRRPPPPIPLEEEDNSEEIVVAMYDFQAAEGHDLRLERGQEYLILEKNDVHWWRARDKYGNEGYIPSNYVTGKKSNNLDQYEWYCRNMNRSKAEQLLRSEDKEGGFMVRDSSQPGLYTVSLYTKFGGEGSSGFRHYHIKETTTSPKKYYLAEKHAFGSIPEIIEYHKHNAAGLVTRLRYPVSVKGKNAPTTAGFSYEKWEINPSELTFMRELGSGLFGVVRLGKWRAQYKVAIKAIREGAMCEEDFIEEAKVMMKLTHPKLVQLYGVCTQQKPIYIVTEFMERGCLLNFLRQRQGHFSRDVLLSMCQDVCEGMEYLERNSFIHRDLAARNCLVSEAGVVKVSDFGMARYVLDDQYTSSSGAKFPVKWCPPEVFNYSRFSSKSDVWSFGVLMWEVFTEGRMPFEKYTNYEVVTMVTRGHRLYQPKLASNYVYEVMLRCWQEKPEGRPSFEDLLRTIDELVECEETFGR
Particulars: at 0.1 µM.

The target in experiment [13] is T1, Tyrosine-protein kinase Tec (Homo sapiens). Particulars: at 1 µM.
In experiment [14] the target is Angiopoietin-1 receptor (Homo sapiens) (UniProt Q02763). Particulars: at 0.1 µM.
The target is the same in experiment [15]. The following applies: at 1 µM.
The target in experiment [16] is T2, Non-receptor tyrosine-protein kinase TNK1 (Homo sapiens) (UniProt Q13470).
T2 sequence (whole entry): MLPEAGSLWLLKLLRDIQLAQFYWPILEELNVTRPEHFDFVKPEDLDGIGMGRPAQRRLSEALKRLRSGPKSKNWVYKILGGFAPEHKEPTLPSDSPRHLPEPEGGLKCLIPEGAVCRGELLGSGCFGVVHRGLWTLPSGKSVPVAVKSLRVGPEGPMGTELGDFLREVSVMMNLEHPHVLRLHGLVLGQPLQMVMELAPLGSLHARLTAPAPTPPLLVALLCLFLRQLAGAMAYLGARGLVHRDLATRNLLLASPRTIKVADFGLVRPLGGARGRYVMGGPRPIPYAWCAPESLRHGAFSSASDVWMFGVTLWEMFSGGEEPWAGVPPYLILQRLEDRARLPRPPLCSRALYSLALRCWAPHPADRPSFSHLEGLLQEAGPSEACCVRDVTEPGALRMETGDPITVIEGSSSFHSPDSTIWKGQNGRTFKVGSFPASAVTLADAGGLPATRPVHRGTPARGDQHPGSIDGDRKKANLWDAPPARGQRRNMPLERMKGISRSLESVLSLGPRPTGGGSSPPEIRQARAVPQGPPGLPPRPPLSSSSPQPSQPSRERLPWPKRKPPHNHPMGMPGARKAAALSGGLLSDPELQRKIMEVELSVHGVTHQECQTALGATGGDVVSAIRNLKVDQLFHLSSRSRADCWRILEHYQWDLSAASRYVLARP
The following applies: at 0.1 µM.

In experiment [17] the target is T2, Non-receptor tyrosine-protein kinase TNK1 (Homo sapiens). The following applies: at 1 µM.
Experiment [18] concerns the target Activated CDC42 kinase 1 (Homo sapiens) (UniProt Q07912). The following applies: at 0.1 µM.
Experiment [19] shares this target. Particulars: at 1 µM.
For experiment [20], the target named is High affinity nerve growth factor receptor (Homo sapiens) (UniProt P04629). The following applies: at 0.1 µM.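 Further: each value is a mean of replicate percent inhibition readings against TRKA kinase.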

Proto-oncogene tyrosine-protein kinase receptor Ret (Homo sapiens), P07949 [Y791F], sequence (P07949 whole entry Y791F): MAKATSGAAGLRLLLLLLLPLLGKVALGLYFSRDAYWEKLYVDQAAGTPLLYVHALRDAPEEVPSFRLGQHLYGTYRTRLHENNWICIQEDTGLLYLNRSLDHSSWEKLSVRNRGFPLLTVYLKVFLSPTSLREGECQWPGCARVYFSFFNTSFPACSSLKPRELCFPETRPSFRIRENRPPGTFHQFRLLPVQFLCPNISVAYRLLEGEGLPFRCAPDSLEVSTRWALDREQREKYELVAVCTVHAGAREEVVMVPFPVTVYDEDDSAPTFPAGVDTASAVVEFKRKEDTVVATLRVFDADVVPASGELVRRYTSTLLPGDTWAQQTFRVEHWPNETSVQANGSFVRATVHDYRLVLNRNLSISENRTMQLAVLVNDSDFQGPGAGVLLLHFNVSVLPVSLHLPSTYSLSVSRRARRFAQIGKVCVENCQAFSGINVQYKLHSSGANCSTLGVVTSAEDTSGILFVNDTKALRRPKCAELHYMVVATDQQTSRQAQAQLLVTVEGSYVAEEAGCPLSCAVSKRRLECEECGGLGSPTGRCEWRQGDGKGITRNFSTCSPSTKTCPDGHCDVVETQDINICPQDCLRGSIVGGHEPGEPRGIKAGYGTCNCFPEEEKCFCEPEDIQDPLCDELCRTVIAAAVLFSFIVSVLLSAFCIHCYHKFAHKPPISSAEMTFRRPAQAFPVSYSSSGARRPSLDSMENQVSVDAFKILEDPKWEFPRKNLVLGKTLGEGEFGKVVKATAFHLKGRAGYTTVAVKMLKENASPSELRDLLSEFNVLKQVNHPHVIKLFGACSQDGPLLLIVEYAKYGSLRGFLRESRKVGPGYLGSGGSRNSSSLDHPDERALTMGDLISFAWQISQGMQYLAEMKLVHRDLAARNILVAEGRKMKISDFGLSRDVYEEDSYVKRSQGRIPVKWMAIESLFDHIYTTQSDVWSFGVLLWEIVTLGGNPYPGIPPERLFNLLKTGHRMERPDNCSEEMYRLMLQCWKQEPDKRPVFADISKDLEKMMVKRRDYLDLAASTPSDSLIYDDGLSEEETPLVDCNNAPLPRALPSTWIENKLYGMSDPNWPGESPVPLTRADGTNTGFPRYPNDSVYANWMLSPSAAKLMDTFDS
Tyrosine-protein kinase Srms (Homo sapiens), sequence (Q9H3Y6 whole entry): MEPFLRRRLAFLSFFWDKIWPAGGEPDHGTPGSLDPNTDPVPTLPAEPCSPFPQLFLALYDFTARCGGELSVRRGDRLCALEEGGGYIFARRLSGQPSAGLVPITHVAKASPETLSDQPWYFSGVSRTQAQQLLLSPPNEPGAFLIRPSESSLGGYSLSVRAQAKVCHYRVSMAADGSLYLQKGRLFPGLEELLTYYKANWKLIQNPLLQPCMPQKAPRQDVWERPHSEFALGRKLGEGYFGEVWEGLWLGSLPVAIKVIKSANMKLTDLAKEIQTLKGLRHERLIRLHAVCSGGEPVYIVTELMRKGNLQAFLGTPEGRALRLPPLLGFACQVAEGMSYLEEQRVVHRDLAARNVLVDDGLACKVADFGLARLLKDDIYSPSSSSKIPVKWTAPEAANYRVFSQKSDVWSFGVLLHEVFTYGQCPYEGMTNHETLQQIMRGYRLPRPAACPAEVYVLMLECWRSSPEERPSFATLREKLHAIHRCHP
Proto-oncogene tyrosine-protein kinase ROS (Homo sapiens), sequence (P08922 whole entry): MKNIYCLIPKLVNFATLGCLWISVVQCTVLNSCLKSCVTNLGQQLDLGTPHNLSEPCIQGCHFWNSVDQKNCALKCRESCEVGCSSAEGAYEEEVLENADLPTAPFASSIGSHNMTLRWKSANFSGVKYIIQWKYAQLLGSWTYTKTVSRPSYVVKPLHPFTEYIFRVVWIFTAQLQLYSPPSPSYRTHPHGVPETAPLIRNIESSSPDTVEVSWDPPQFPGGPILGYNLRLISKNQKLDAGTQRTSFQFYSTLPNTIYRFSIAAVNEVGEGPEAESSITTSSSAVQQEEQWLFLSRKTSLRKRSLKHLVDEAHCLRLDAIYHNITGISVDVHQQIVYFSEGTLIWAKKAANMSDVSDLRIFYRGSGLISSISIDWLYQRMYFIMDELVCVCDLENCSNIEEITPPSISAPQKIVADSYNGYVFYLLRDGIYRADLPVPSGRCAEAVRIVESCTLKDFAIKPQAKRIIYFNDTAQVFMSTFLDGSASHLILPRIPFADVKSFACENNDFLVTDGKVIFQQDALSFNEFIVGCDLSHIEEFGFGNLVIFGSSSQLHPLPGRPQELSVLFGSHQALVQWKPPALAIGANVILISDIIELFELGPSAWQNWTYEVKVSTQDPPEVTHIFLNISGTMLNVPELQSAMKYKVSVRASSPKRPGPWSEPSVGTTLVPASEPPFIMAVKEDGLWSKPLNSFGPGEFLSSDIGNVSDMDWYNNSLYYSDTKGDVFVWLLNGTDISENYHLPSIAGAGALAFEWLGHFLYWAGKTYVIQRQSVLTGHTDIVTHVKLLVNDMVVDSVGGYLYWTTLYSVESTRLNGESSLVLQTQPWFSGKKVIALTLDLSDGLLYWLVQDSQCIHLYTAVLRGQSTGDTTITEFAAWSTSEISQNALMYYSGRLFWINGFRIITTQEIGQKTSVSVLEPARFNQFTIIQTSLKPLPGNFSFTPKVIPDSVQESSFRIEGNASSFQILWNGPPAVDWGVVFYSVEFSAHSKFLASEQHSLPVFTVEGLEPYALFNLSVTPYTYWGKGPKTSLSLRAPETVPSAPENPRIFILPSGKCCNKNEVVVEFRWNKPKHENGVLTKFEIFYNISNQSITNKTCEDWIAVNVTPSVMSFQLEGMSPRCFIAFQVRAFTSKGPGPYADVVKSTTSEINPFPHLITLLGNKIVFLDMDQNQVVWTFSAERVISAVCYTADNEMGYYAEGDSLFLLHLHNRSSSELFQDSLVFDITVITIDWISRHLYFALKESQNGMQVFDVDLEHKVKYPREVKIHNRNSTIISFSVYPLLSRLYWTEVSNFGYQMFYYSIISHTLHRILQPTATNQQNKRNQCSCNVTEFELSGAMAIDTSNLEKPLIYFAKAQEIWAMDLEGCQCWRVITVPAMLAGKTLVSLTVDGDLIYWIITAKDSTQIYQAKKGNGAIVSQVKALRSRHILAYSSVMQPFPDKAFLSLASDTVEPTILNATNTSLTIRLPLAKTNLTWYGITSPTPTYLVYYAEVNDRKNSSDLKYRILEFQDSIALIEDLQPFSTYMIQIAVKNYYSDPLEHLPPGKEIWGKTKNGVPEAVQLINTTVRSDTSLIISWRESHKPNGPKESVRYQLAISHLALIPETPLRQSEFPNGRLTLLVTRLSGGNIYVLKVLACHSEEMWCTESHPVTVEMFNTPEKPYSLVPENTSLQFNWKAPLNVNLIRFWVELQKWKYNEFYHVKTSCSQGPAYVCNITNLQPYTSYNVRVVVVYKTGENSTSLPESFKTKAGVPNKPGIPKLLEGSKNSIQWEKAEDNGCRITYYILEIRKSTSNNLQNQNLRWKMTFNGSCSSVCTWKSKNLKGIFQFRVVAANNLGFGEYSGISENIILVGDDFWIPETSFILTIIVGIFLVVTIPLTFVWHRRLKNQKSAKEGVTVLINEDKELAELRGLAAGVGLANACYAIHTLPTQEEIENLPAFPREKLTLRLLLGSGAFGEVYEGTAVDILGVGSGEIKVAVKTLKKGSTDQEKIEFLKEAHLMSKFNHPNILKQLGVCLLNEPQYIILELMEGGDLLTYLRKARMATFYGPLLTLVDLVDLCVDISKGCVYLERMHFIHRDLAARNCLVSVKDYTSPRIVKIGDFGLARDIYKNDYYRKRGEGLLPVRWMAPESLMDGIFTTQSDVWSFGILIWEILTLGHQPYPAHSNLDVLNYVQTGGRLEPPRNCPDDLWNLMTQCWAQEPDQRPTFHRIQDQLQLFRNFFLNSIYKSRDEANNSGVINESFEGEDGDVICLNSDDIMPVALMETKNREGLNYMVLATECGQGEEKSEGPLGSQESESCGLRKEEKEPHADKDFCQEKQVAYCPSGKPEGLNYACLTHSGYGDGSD
Angiopoietin-1 receptor (Homo sapiens), sequence (Q02763 whole entry): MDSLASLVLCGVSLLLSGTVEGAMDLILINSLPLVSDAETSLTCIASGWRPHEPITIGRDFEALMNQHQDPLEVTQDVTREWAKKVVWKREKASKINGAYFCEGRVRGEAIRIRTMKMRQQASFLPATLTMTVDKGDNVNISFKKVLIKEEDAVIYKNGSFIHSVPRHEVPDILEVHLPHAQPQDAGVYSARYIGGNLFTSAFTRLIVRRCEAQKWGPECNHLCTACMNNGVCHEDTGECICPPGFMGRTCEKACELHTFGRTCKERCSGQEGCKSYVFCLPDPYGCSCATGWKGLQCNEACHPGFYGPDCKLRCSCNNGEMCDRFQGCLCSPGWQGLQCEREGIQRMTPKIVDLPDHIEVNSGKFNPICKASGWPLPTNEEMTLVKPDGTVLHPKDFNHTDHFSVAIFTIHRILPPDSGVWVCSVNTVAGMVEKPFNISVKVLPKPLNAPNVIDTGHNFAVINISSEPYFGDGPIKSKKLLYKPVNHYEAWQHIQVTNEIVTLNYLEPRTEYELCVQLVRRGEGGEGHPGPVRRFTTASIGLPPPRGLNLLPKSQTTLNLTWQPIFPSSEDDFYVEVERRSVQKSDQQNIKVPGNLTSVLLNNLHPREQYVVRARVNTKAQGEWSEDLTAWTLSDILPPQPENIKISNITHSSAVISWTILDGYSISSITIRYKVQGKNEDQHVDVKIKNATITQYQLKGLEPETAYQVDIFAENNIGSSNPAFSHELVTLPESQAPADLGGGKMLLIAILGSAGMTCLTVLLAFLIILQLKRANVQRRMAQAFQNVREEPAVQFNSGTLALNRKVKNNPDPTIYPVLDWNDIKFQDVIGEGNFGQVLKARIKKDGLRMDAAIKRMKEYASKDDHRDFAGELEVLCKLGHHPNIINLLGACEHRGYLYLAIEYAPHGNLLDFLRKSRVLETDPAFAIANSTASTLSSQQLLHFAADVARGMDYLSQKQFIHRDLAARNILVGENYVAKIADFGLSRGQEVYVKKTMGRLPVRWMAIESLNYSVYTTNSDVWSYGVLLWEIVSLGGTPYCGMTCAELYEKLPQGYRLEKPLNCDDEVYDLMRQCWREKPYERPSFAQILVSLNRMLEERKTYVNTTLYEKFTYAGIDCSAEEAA

On to `NS(=O)(=O)c1ccc(N/C=C2\C(=O)Nc3ccc4ncsc4c32)cc1`, for which the inhibition is 69% in experiment [1]; 7.83% in experiment [2]; 39.2% in [3]; 6.11% in experiment [4]; 17% in [5]; 12.2% in [6]. In addition, the inhibition in experiment [7] was 42.9%; in [8], -3.95%; in experiment [9], -1.72%; in experiment [10] it was -2.47%; in experiment [11], -8.48%; in experiment [12], 1.96%. Moreover, the inhibition in [13] came to 10.6%; in experiment [14] it was 0.38%; in [15], 10.4%; in experiment [16] it was 6.89%; in [17], 37.8%; in experiment [18] it was 0.75%. Moreover, the inhibition in experiment [19] turned out to be 1.83%; in experiment [20] it was 9.04%.

On to `CCn1c(-c2nonc2N)nc2c(C#CCN)ncc(OCCCN)c21`, for which the inhibition in [1] is 15.8%; in experiment [2], -2.05%; in experiment [3], -3.31%; in experiment [4], 3.3%; in experiment [5], 4.46%; in experiment [6], -2.04%. Moreover, the inhibition in [7] is -4.29%; in [8] it was 1.1%; in experiment [9], 1.96%; in experiment [10] it was 8.99%; in experiment [11], -0.1%; in [12], -2.6%. Further, the inhibition is -1.5% in [13]; 0.84% in [14]; -0.39% in [15]; 2.24% in [16]; 10.6% in experiment [17]; -0.12% in [18]. For the same molecule, the inhibition is 0.81% in [19] and -3.88% in experiment [20].

With `Cc1cc(-c2ccco2)cc(C)c1/C=C/c1cncc(-c2nn[nH]n2)c1`, the inhibition in experiment [1] was 2.75%; in [2] it was 1.68%; in experiment [3] it was -0.11%; in [4] it was 2.71%; in experiment [5] it was 3.62%; in experiment [6] it was 2.38%. For the same molecule, the inhibition is 2.91% in [7]; 0.76% in experiment [8]; 3.61% in experiment [9]; 0.05% in experiment [10]; -0.41% in experiment [11]; -0.18% in experiment [12]. For the same molecule, the inhibition in experiment [13] worked out at 4.27%; in experiment [14], 2.4%; in experiment [15], 5.27%; in experiment [16] it was 14.2%; in [17] it was 75.2%; in experiment [18], 0.58%. For the same molecule, the inhibition is 3.5% in experiment [19] and -2.1% in experiment [20].

With `CCn1c(-c2nonc2N)nc2c(C#CC(C)(C)O)ncc(OCC3CCNCC3)c21`, the inhibition in [1] is 33.5%; in experiment [2], 0.01%; in experiment [3] it was 7.68%; in [4], 3.89%; in experiment [5] it was 5.45%; in [6], -0.03%. The inhibition in experiment [7] is 8.65%; in experiment [8], 0.75%; in experiment [9] it was 1.57%; in experiment [10], 0.62%; in experiment [11], -0.6%; in [12], -0.71%. The inhibition is 0.43% in experiment [13]; 0.65% in [14]; 3.85% in experiment [15]; 1.75% in [16]; 10.6% in experiment [17]; 0.81% in experiment [18]. In addition, the results for the inhibition in experiment [19] and in experiment [20] were 1.2% and 3.1%, respectively.

For the molecule `CCn1c(-c2nonc2N)nc2c(C#CC(C)(C)O)nc(O[C@@H](CN)c3ccccc3)cc21`, the inhibition in [1] came out at 80.3%; in [2] it was 1.9%; in experiment [3] it was 3.42%; in [4], 2.61%; in experiment [5], 11.1%; in experiment [6], 2.84%. Further, the inhibition worked out at 20.9% in experiment [7]; 4.6% in experiment [8]; 0.15% in [9]; 1.9% in experiment [10]; 0.56% in experiment [11]; 0.79% in experiment [12]. Moreover, the inhibition in experiment [13] is 5.82%; in experiment [14], 2.63%; in [15], 11.4%; in [16], -3.17%; in experiment [17], -3.26%; in experiment [18], -0.88%. Moreover, the inhibition in [19] is -1.74%; in experiment [20], -3.19%.

As to `Fc1ccc(-c2ncn(C3CCNCC3)c2-c2ccnc(Oc3ccccc3)n2)cc1`, the inhibition in experiment [1] was 4.13%; in experiment [3], -0.69%; in experiment [4], 2.25%; in [5], 4.83%; in experiment [6], 1.52%; in experiment [7], 2.45%. Also, the inhibition in [8] is -0.96%; in experiment [9], -0.16%; in experiment [10] it was 2.45%; in experiment [11] it was 0.47%; in [12] it was -3.67%; in experiment [13], -1.69%. Moreover, the inhibition in experiment [14] is -0.49%; in [15], 1.7%; in experiment [16], 0.27%; in [17], 1.01%; in [18] it was -0.4%; in [19], 0.06%. For the same molecule, in experiment [20], the inhibition came out at 1.92%.

In the case of `COc1cc2c(cc1Nc1nc(Nc3ccsc3C(N)=O)c3cc[nH]c3n1)N(C(=O)CN(C)C)CCC2`, the inhibition came out at 7.35% in experiment [1]; 2.97% in [2]; 11.5% in experiment [3]; 82.1% in experiment [4]; 82.1% in experiment [5]; 8.11% in [6]. For the same molecule, the inhibition in experiment [7] was 6.64%; in experiment [8] it was 5.79%; in experiment [9], 3.93%; in experiment [10], 10.9%; in [11] it was 11.2%; in experiment [12] it was -0.19%. Further, the inhibition in [13] worked out at 4.36%; in experiment [14], 6.04%; in experiment [15], 10.5%; in [16], 32.3%; in experiment [17] it was 80.2%; in experiment [18], 0.24%. The inhibition in experiment [19] turned out to be 13.2%.
